PubChem BioAssay AID1159580 (chemical genetic matrix, 2015)
Hit rate of the full screen: of about 5,500 compounds, about 2,000 (36%) were called active. Another 18% or so got no clear call; they are omitted. No stated cut-off is given here; in the data, active means normalized growth mostly below about 0.91 (no sharp cut-off); inconclusive means no clear call, values can overlap the other calls; inactive means mostly above about 0.92. This is one part of the list.

Assay: chemical genetic growth profiling, strain panel (AID 1159580);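 further: tested at 20 µM; growth read once vehicle control cultures reached saturation at 30 °C; 1 = growth at the plate median or of vehicle wells; lower values mean less growth of the strain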
Details: growth OD
[1] = S. cerevisiae deletion strains, locus YAL013W, strain DEP1, active compounds read low
[2] = S. cerevisiae deletion strains, locus YGR078C, strain PAC10, active compounds read low
[3] = S. cerevisiae deletion strains, locus YJR075W, strain HOC1, active compounds read low
[4] = S. cerevisiae deletion strains, locus YMR263W, strain SAP30, active compounds read low
[5] = S. cerevisiae deletion strains, locus YNL153C, strain GIM3, active compounds read low
[6] = S. cerevisiae deletion strains, locus YNL322C, strain KRE1, active compounds read low
[7] = S. cerevisiae deletion strains, locus YBR229C, strain ROT2, active compounds read low
[8] = S. cerevisiae deletion strains, locus YDL101C, strain DUN1, active compounds read low
[9] = S. cerevisiae deletion strains, locus YDL134C, strain PPH21, active compounds read low
[10] = S. cerevisiae deletion strains, locus YDR150W, strain NUM1, active compounds read low
[11] = S. cerevisiae deletion strains, locus YEL061C, strain CIN8, active compounds read low
[12] = S. cerevisiae deletion strains, locus YHR030C, strain SLT2, active compounds read low
[13] = S. cerevisiae deletion strains, locus YHR087W, strain rtc3, active compounds read low
[14] = S. cerevisiae deletion strains, locus YJL187C, strain SWE1, active compounds read low
[15] = S. cerevisiae deletion strains, locus YJR043C, strain POL32, active compounds read low
[16] = S. cerevisiae deletion strains, locus YLR039C, strain RIC1, active compounds read low
[17] = S. cerevisiae deletion strains, locus YLR058C, strain SHM2 (second series), active compounds read low
[18] = S. cerevisiae deletion strains, locus YLR085C, strain ARP6, active compounds read low
[19] = S. cerevisiae deletion strains, locus YLR262C, strain YPT6, active compounds read low
[20] = S. cerevisiae deletion strains, locus YML094W, strain GIM5, active compounds read low
[21] = S. cerevisiae deletion strains, locus YMR219W, strain ESC1, active compounds read low
[22] = S. cerevisiae deletion strains, locus YNL298W, strain CLA4 (second series), active compounds read low
[23] = S. cerevisiae deletion strains, locus YNR030W, strain Alg12, active compounds read low
[24] = S. cerevisiae deletion strains, locus YPL055C, strain LGE1, active compounds read low
[25] = S. cerevisiae deletion strains, locus YPL241C, strain CIN2, active compounds read low
[26] = S. cerevisiae deletion strains, locus YPR135W, strain CTF4, active compounds read low
[27] = S. cerevisiae strains, strain wild type, active compounds read low
[28] = S. cerevisiae deletion strains, locus YCL061C, strain MRC1, active compounds read low

Measured: normalized growth

COc1ccccc1N1CCN(CCCCNS(=O)(=O)c2cccc3c(N(C)C)cccc23)CC1
inactive: [1] 0.944 | S. cerevisiae deletion strains, locus YAL040C, strain CLN3, active compounds read low 0.979 | S. cerevisiae deletion strains, locus YCL061C, strain MRC1 (second series), active compounds read low 0.976 | S. cerevisiae deletion strains, locus YDR363W, strain ESC2, active compounds read low 0.939 | S. cerevisiae deletion strains, locus YER002W, strain NOP16, active compounds read low 0.999 | [2] 0.997 | [3] 0.955 | [4] 0.979 | S. cerevisiae deletion strains, locus YMR307W, strain GAS1, active compounds read low 0.994 | [5] 0.989 | S. cerevisiae deletion strains, locus YNL175C, strain NOP13, active compounds read low 1.02 | S. cerevisiae deletion strains, locus YNL197C, strain WHI3, active compounds read low 0.99 | S. cerevisiae deletion strains, locus YNL224C, strain SQS1, active compounds read low 1.04 | [6] 0.951 | S. cerevisiae deletion strains, locus YOR083W, strain WHI5 (second series), active compounds read low 1.02

CCOC(=O)c1cnn(-c2ccc(F)cc2)c1N
inactive: [1] 0.99 | [7] 0.992 | [8] 0.984 | [9] 1 | [10] 0.866 | [11] 0.984 | [2] 0.998 | S. cerevisiae deletion strains, locus YGR229C, strain SMI1, active compounds read low 0.987 | [12] 1.07 | [13] 0.967 | [14] 0.989 | [15] 0.994 | [3] 0.9 | [16] 1.04 | [17] 0.995 | [18] 0.919 | [19] 1.04 | [20] 0.938 | [21] 0.995 | [4] 0.991 | [5] 0.974 | [22] 0.966 | [6] 0.987 | [23] 0.973 | [24] 0.869 | [25] 1.06 | [26] 0.844 | [27] 0.993

NNC(=O)c1cnn(-c2ccc(Cl)cc2)c1C(F)(F)F
inactive: [1] 0.992 | [7] 0.996 | [28] 0.983 | [8] 0.993 | [9] 1.03 | [10] 0.94 | [11] 0.998 | [2] 1.01 | [12] 0.976 | [13] 0.986 | [14] 1 | [15] 0.946 | [3] 1.01 | [16] 0.909 | [17] 1 | [18] 0.976 | [19] 1.01 | [20] 0.967 | [21] 0.998 | [4] 0.977 | [5] 1 | [22] 1.01 | [6] 1 | [23] 1.03 | S. cerevisiae deletion strains, locus YOL006C, strain TOP1, active compounds read low 1.02 | [24] 0.883 | [25] 0.989 | [26] 0.916 | [27] 1.01

CCOC(=O)c1cnn(-c2ccc(N)cc2)c1C(F)(F)F
active: [12] 0.378 | [16] 0.429 | [18] 0.695 | [19] 0.472 | [20] 0.848
inactive: [1] 0.979 | [7] 0.992 | [28] 0.979 | [8] 0.992 | [10] 1.02 | [11] 0.918 | [2] 1.01 | [13] 1.02 | [15] 0.983 | [3] 1.04 | [17] 0.996 | [21] 0.99 | [4] 0.994 | [5] 0.984 | [22] 0.861 | [6] 1.01 | [23] 0.936 | [24] 0.91 | [25] 0.871 | [26] 0.797 | [27] 0.977
